Laboratory results reported in PubChem BioAssay (NCATS).
Records with an inconclusive call do not appear. Entries that show only a call come without a potency. Unmarked numbers belong to inactive results. The source made the active and inactive calls. Unless noted, calls come from the whole dose curve.

What was measured:
[1] = qHTS for Inhibitors of the Functional Ribonucleoprotein Complex (vRNP) of Lassa (LASV) Arenavirus: LASV Primary Screen - GLuc reporter signal (AID 1347082; calls by dose curve; tested in HEK293 reporter line; note: nearly all actives have a fitted effect of over 60% in size; for activity change, negative = inhibition: series mostly up to about 57 µM)
[2] = qHTS for Inhibitors of the Functional Ribonucleoprotein Complex (vRNP) of Lassa (LASV) Arenavirus: Viability assay - alamar blue signal for LASV Primary Screen (AID 1347083; calls by dose curve; tested in HEK293 reporter line; note: nearly all actives have a fitted effect of over 80% in size; for activity change, negative = reduced viability: series mostly up to about 57 µM)
[3] = qHTS for Inhibitors of the Functional Ribonucleoprotein Complex (vRNP) of Lymphocytic Choriomeningitis Arenaviruses (LCMV): Viability assay - alamar blue signal for LCMV Primary Screen (AID 1347085; calls by dose curve; tested in HEK293 reporter line; note: nearly all actives have a fitted effect of over 80% in size; for activity change, negative = lower viability: series mostly up to about 57 µM)
[4] = target: Nucleoprotein (Lymphocytic choriomeningitis virus (strain Armstrong)) (UniProt P09992); test: qHTS for Inhibitors of the Functional Ribonucleoprotein Complex (vRNP) of Lymphocytic Choriomeningitis Arenaviruses (LCMV): LCMV Primary Screen - GLuc reporter signal (AID 1347086); note: nearly all actives have a fitted effect of over 70% in size; for activity change, negative = inhibition: series mostly up to about 57 µM
Potency is the fitted concentration of half-maximal effect.

Nucleoprotein (Lymphocytic choriomeningitis virus (strain Armstrong)), sequence (P09992 whole entry, looked up): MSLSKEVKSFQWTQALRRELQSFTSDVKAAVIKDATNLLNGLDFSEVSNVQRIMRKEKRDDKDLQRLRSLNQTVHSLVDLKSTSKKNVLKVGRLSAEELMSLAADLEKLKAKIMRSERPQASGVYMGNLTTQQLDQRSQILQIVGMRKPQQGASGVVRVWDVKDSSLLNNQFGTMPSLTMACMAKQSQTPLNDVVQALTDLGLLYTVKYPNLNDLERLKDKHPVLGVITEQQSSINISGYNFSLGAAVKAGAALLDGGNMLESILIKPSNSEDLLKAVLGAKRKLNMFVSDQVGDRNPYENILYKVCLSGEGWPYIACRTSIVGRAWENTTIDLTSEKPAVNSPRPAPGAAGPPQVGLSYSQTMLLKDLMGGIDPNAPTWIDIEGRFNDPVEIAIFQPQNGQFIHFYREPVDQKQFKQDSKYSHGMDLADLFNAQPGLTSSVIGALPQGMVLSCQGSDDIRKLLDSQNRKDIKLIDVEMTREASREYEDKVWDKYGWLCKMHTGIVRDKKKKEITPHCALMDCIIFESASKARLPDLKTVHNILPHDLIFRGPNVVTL

Structure (SMILES) | Potency [1] | Potency [2] | Potency [3] | Potency [4] | activity change, negative = inhibition [1] | activity change, negative = reduced viability [2] | activity change, negative = lower viability [3] | activity change, negative = inhibition [4]
Oc1ccccc1C=NCc1ccccc1 | inactive | inactive | inactive | inactive |  |  |  | 
Cc1c(C)c2c(c(C)c1O)CCC(C)(COc1ccc(CC3SC(=O)NC3=O)cc1)O2 (stereo not given) | inactive | inactive | inactive | inactive |  |  |  | 
COC(=O)/C=C(/C)N | inactive | inactive | inactive | inactive |  |  |  | 
CCCN1CCCC[C@H]1C(=O)Nc1c(C)cccc1C | inactive | inactive | inactive | inactive |  |  |  | 
CCCCCCOc1ccccc1C(N)=O | inactive | inactive | inactive | inactive |  |  |  | 
CCCCCCCCCCCCCCCCCC(=O)O | inactive | inactive | inactive | inactive |  |  |  | 
COc1cc(OC)c(C(=O)CCCN2CCCC2)c(OC)c1 | inactive | inactive | inactive | inactive |  |  |  | 
CCO/C([O-])=N/c1c[n+](N2CCOCC2)no1 | inactive | inactive | inactive | inactive |  |  |  | 
O=C(O)Cc1cn(-c2ccccc2)nc1-c1ccc(Cl)cc1 | inactive | inactive | inactive | inactive |  |  |  | 
O=C(O)[C@H](O)c1ccccc1 | inactive | inactive | inactive | inactive |  |  |  | 
CN[C@@H]1[C@@H](O)[C@@H](O[C@@H]2[C@H](O)[C@H](O[C@H]3OC(CN)=CC[C@H]3N)[C@@H](N)C[C@H]2N)OCC1(C)O (stereo not given in full) | inactive | inactive | inactive | inactive |  |  |  | 
CCCCCCCCCCCCOCCO | inactive | inactive | inactive | inactive |  |  |  | 
c1ccc2c(CC3=NCCN3)cccc2c1 | inactive | inactive | inactive | inactive |  |  |  | 
CC(=O)OCC1=C(C(=O)O)N2C(=O)[C@@H](NC(=O)Cc3cccs3)[C@H]2SC1 | inactive | inactive | inactive | inactive |  |  |  | 
C/C=C/C=N/NC(=O)c1ccncc1 | inactive | inactive | inactive | inactive |  |  |  | 
N#CC1(c2ccc(F)cc2)CCC(=O)CC1 | inactive | inactive | inactive | inactive |  |  |  | 
CNCCCC12CCC(c3ccccc31)c1ccccc12 | inactive | inactive | inactive | inactive |  |  |  | 
Clc1ccc2nsnc2c1NC1=NCCN1 | inactive | inactive | inactive | inactive |  |  |  | 
Cc1c(F)c(N2CCNC(C)C2)cc2c1c(=O)c(C(=O)O)cn2C1CC1 (stereo not given) | inactive | inactive | inactive | inactive |  |  |  | 
CC(=O)OCC(=O)[C@@]1(OC(C)=O)[C@@H](C)C[C@H]2[C@@H]3C[C@H](F)C4=CC(=O)C=C[C@]4(C)[C@@]3(F)[C@@H](O)C[C@@]21C | inactive | inactive | inactive | inactive |  |  |  | 

Structure (SMILES) | Potency [1] | Potency [2] | Potency [3] | Potency [4] | activity change, negative = inhibition [1] | activity change, negative = reduced viability [2] | activity change, negative = lower viability [3] | activity change, negative = inhibition [4]
Cc1c(C(=O)NCCO)[n+](=O)c2ccccc2n1[O-] | inactive | inactive | inactive | inactive |  |  |  | 
CCCCOC(=O)c1ccc(O)cc1 | inactive | inactive | inactive | inactive |  |  |  | 
NC(=O)N[C@@H](CCC(=O)O)C(=O)O | inactive | inactive | inactive | inactive |  |  |  | 
COc1cccc2c1C(=O)c1c(O)c3c(c(O)c1C2=O)C[C@@](O)(C(C)=O)C[C@H]3O[C@H]1C[C@H](N)[C@H](O)[C@H](C)O1 | 1220 nM (active) | 153 nM (active) | 153 nM (active) | 273 nM (active) |  |  |  | 
CCCCCCCC(=O)OCC(COC(=O)CCCCCCC)OC(=O)CCCCCCC | inactive | inactive | inactive | inactive |  |  |  | 
CC(CCc1ccc(O)cc1)NCCc1ccc(O)c(O)c1 (stereo not given) | inactive | inactive | inactive | inactive |  |  |  | 
CCCCC(CC)COC(=O)c1ccccc1O (stereo not given) | inactive | inactive | inactive | inactive |  |  |  | 
CC1(C)O[C@@H]2C[C@H]3[C@@H]4CCC5=CC(=O)C=C[C@]5(C)[C@@]4(F)[C@@H](O)C[C@]3(C)[C@]2(C(=O)CO)O1 | inactive | inactive | inactive | inactive |  |  |  | 
CCCCC(=O)OCC(=O)[C@H]1[C@H](C)C[C@H]2[C@@H]3C[C@H](F)C4=CC(=O)C=C[C@]4(C)[C@@]3(F)[C@@H](O)C[C@@]21C | inactive | inactive | inactive | inactive |  |  |  | 
Cc1ccccc1OCC(O)CO (stereo not given) | inactive | inactive | inactive | inactive |  |  |  | 
CCCCCCCN(CC)CCCC(O)c1ccc(NS(C)(=O)=O)cc1 (stereo not given) | inactive | inactive | inactive | inactive |  |  |  | 
CCOC(=O)C(O)c1ccccc1 (stereo not given) | inactive | inactive | inactive | inactive |  |  |  | 
CCCCC(CC)CNC(=O)CC(C)OC(=O)CCC(=O)O (stereo not given) | inactive | inactive | inactive | inactive |  |  |  | 
NCCNCCNCCN | inactive | inactive | inactive | inactive |  |  |  | 
CO[C@@H]1[C@@H](OC(N)=O)[C@@H](O)[C@H](Oc2ccc3c(O)c(NC(=O)c4ccc(O)c(CC=C(C)C)c4)c(=O)oc3c2C)OC1(C)C | inactive | inactive | inactive | inactive |  |  |  | 
COc1ccc2[nH]cc(CCNC(C)=O)c2c1 | inactive | inactive | inactive | inactive |  |  |  | 
O=C1[C@@H]2[C@H]3CC[C@H](C3)[C@@H]2C(=O)N1CCCCN1CCN(c2ncccn2)CC1 | inactive | inactive | inactive | inactive |  |  |  | 
CCOC(=O)[C@H](CCc1ccccc1)N[C@@H](C)C(=O)N1[C@H](C(=O)O)C[C@H]2CCCC[C@@H]21 | inactive | inactive | inactive | inactive |  |  |  | 
CCCCN(CCCC)CCCOC(=O)c1ccc(N)cc1 | inactive | inactive | inactive | inactive |  |  |  | 
Cc1cc2c(cc1S(N)(=O)=O)S(=O)(=O)CCC2 | inactive | inactive | inactive | inactive |  |  |  | 

Structure (SMILES) | Potency [1] | Potency [2] | Potency [3] | Potency [4] | activity change, negative = inhibition [1] | activity change, negative = reduced viability [2] | activity change, negative = lower viability [3] | activity change, negative = inhibition [4]
C=CC(N)CCC(=O)O (stereo not given) | inactive | inactive | inactive | inactive |  |  |  | 
CC(=O)NS(=O)(=O)c1ccc(N)cc1 | inactive | inactive | inactive | inactive |  |  |  | 
O=C(O)c1ccccc1OP(=O)(O)O | inactive | inactive | inactive | inactive |  |  |  | 
NS(=O)(=O)c1cc2c(cc1Cl)NC(C(Cl)Cl)NS2(=O)=O (stereo not given) | inactive | inactive | inactive | inactive |  |  |  | 
CCCOC(=O)c1ccccc1 | inactive | inactive | inactive | inactive |  |  |  | 
COc1ccc(S(=O)(=O)Nc2nnc(CC(C)C)s2)cc1 | inactive | inactive | inactive | inactive |  |  |  | 
Cc1cc2cc3c(C)cc(=O)oc3c(C)c2o1 | inactive | inactive | inactive | inactive |  |  |  | 
CC(C)CCOC(=O)c1ccc(N(C)C)cc1 | inactive | inactive | inactive | inactive |  |  |  | 
CCC(C(=O)OCCN(CC)CC)c1ccccc1 (stereo not given) | inactive | inactive | inactive | inactive |  |  |  | 
Nc1c(I)cc(I)c(C(=O)N(CCC(=O)O)c2ccccc2)c1I | inactive | inactive | inactive | inactive |  |  |  | 
OC[C@H]1O[C@@H]2O[C@H]3[C@H](O)[C@@H](O)[C@@H](O[C@H]4[C@H](O)[C@@H](O)[C@@H](O[C@H]5[C@H](O)[C@@H](O)[C@@H](O[C@H]6[C@H](O)[C@@H](O)[C@@H](O[C@H]7[C@H](O)[C@@H](O)[C@@H](O[C@H]8[C@H](O)[C@@H](O)[C@@H](O[C@H]1[C@H](O)[C@H]2O)O[C@@H]8CO)O[C@@H]7CO)O[C@@H]6CO)O[C@@H]5CO)O[C@@H]4CO)O[C@@H]3CO | inactive | inactive | inactive | inactive |  |  |  | 
Cc1nnc(SCC2=C(C(=O)O)N3C(=O)[C@@H](NC(=O)Cn4cnnn4)[C@H]3SC2)s1 | inactive | inactive | inactive | inactive |  |  |  | 
NC(=O)NC(=O)Cc1ccccc1 | inactive | inactive | inactive | inactive |  |  |  | 
CC1CN(c2cc3c(cc2F)c(=O)c(C(=O)O)cn3-c2ccc(F)cc2F)CCN1 (stereo not given) |  |  |  |  | 7.88% [at 5.82 µM] | 9.98% [at 5.82 µM] | 2.49% [at 5.82 µM] | -0.151% [at 5.82 µM]
COc1ccc(C(=O)NCc2ccc(OCCN(C)C)cc2)cc1OC | inactive | inactive | inactive | inactive |  |  |  | 
CC(C)Cc1ccc(CC(=O)O)cc1 | inactive | inactive | inactive | inactive |  |  |  | 
CC(C)C[C@H]1C(=O)N2CCC[C@H]2[C@]2(O)O[C@](NC(=O)[C@@H]3C=C4c5cccc6[nH]c(Br)c(c56)C[C@H]4N(C)C3)(C(C)C)C(=O)N12 | inactive | inactive | inactive | inactive |  |  |  | 
CC(=O)Nc1c(I)cc(I)c(C(=O)O)c1I | inactive | inactive | inactive | inactive |  |  |  | 
C[N+]1(C)[C@@H]2CC(OC(=O)[C@H](CO)c3ccccc3)C[C@H]1[C@@H]1O[C@@H]12 (stereo not given in full) | inactive | inactive | inactive | inactive |  |  |  | 
O=C1c2c(O)cccc2Cc2cccc(O)c21 | inactive | inactive | inactive | inactive |  |  |  | 
